Measurements reported in PubChem BioAssay AID1159580 (chemical genetic matrix, 2015).
Where “and” joins values, the source holds several entries; their conditions need not be identical. Equal values may be shown once. The whole screen tested about 5,500 compounds, of which about 2,000 (36%) were called active. Inconclusive results (about 18%) are left out. Cut-off read from the data, not from the text of the source: active = normalized growth mostly below about 0.91 (no sharp cut-off); inconclusive = no clear call, values can overlap the other calls; inactive = mostly above about 0.92. This is one part of the list.

Experiment: chemical genetic growth profiling, strain panel (AID 1159580);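 note: tested at 20 µM; growth read once vehicle control cultures reached saturation at 30 °C; 1 = growth at the plate median or of vehicle wells; lower values mean less growth of the strain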
Settings: S. cerevisiae deletion strains, growth OD

Measured: normalized growth

COc1ccc(C(CN(C)C)C2(O)CCCCC2)cc1 (stereo unspecified)
inactive: locus YAL013W, strain DEP1, stronger effect = lower value 1.01 | locus YAL021C, strain ccr4, stronger effect = lower value 0.976 | locus YAL026C, strain drs2, stronger effect = lower value 0.995 | locus YAL030W, strain snc1, stronger effect = lower value 0.988 | locus YBL061C, strain skt5, stronger effect = lower value 0.992 | locus YBR009C, strain hhf1, stronger effect = lower value 1.01 | locus YBR021W, strain FUR4, stronger effect = lower value 1.02 | locus YBR023C, strain chs3, stronger effect = lower value 1.01 | locus YBR171W, strain sec66, stronger effect = lower value 0.982 | locus YBR229C, strain ROT2, stronger effect = lower value 1.01 | locus YBR231C, strain swc5, stronger effect = lower value 1.03 | locus YBR279W, strain paf1, stronger effect = lower value 1.01 | locus YCL011C, strain gbp2, stronger effect = lower value 0.994 | locus YCL016C, strain dcc1, stronger effect = lower value 1.01 | locus YCL029C, strain bik1, stronger effect = lower value 0.979 | locus YCL069W, strain vba3, stronger effect = lower value 0.974 | locus YCR088W, strain abp1, stronger effect = lower value 0.99 | locus YDL005C, strain med2, stronger effect = lower value 0.978 | locus YDL035C, strain GPR1, stronger effect = lower value 1.02 | locus YDL040C, strain nat1, stronger effect = lower value 0.962 | locus YDL074C, strain BRE1, stronger effect = lower value 1.03 | locus YDL101C, strain DUN1, stronger effect = lower value 1.02 | locus YDL134C, strain PPH21, stronger effect = lower value 1.02 | locus YDL185W, strain tfp1, stronger effect = lower value 0.997 | locus YDL192W, strain arf1, stronger effect = lower value 0.991 | locus YDR001C, strain nth1, stronger effect = lower value 0.986 | locus YDR069C, strain doa4, stronger effect = lower value 0.973 | locus YDR101C, strain arx1, stronger effect = lower value 0.986 | locus YDR137W, strain rgp1, stronger effect = lower value 0.971 | locus YDR150W, strain NUM1, stronger effect = lower value 1.01 | locus YDR159W, strain sac3, stronger effect = lower value 0.974 | locus YDR162C, strain NBP2, stronger effect = lower value 0.985 | locus YDR195W, strain ref2 0.975 | locus YDR297W, strain sur2, stronger effect = lower value 0.994 | locus YDR318W, strain mcm21, stronger effect = lower value 0.996 | locus YDR334W, strain swr1, stronger effect = lower value 0.97 | locus YDR335W, strain msn5, stronger effect = lower value 0.996 | locus YDR388W, stronger effect = lower value 0.988 | locus YDR392W, strain spt3, stronger effect = lower value 0.985 | locus YDR502C, strain sam2, stronger effect = lower value 0.99 | locus YEL003W, strain gim4, stronger effect = lower value 0.976 | locus YEL037C, strain rad23, stronger effect = lower value 0.974 | locus YEL061C, strain CIN8 (second series), stronger effect = lower value 0.98 | locus YEL061C, strain CIN8, stronger effect = lower value 1.01 | locus YER015W, strain faa2, stronger effect = lower value 1.01 | locus YER016W, strain bim1, stronger effect = lower value 0.972 | locus YER110C, stronger effect = lower value 0.99 | locus YER111C, strain swi4, stronger effect = lower value 0.994 | locus YER155C, strain BEM2 (second series), stronger effect = lower value 0.962 | locus YER155C, strain BEM2, stronger effect = lower value 0.987 | locus YER167W, strain BCK2, stronger effect = lower value 1.01 | locus YFR010W, strain ubp6, stronger effect = lower value 0.987 | locus YGL078C, strain dbp3, stronger effect = lower value 0.989 | locus YGL086W, strain mad1, stronger effect = lower value 0.996 | locus YGL167C, strain pmr1, stronger effect = lower value 0.979 | locus YGL173C, strain kem1, stronger effect = lower value 0.987 | locus YGL227W, strain vid30, stronger effect = lower value 0.988 | locus YGL240W, strain doc1, stronger effect = lower value 0.992 | locus YGL248W, strain PDE1, stronger effect = lower value 1.01 | locus YGL253W, strain hxk2, stronger effect = lower value 0.999 | locus YGR078C, strain PAC10, stronger effect = lower value 1 | locus YGR135W, strain pre9, stronger effect = lower value 0.985 | locus YGR229C, strain SMI1, stronger effect = lower value 1.02 | locus YGR252W, strain gcn5, stronger effect = lower value 0.973 | locus YHR013C, strain ard1, stronger effect = lower value 0.932 | locus YHR027C, strain rpn1, stronger effect = lower value 0.987 | locus YHR030C, strain SLT2, stronger effect = lower value 1.01 and 1 | locus YHR079C, strain IRE1 (second series), stronger effect = lower value 0.99 | locus YHR079C, strain IRE1, stronger effect = lower value 1.01 | locus YHR094C, strain hxt1, stronger effect = lower value 0.997 | locus YHR129C, strain ARP1, stronger effect = lower value 1.01 | locus YHR142W, strain chs7, stronger effect = lower value 0.974 | locus YHR200W, strain rpn10, stronger effect = lower value 0.996 | locus YIL066C, strain RNR3, stronger effect = lower value 1.01 | locus YIL073C, strain SPO22, stronger effect = lower value 1.04 | locus YIL125W, strain kgd1, stronger effect = lower value 0.998 | locus YIR030C, strain dcg1, stronger effect = lower value 0.986 | locus YJL092W, strain hpr5, stronger effect = lower value 0.976 | locus YJL095W, strain BCK1 (second series), stronger effect = lower value 0.984 | locus YJL095W, strain BCK1, stronger effect = lower value 1.01 and 0.997 | locus YJL115W, strain asf1, stronger effect = lower value 0.958 | locus YJL129C, strain trk1, stronger effect = lower value 0.989 | locus YJL134W, strain LCB3, stronger effect = lower value 1.01 | locus YJL154C, strain vps35, stronger effect = lower value 0.974 | locus YJL164C, strain tpk1, stronger effect = lower value 1 | locus YJL166W, strain qcr8, stronger effect = lower value 0.971 | locus YJL168C, strain set2, stronger effect = lower value 0.997 | locus YJL187C, strain SWE1 (second series), stronger effect = lower value 1.01 | locus YJR043C, strain POL32, stronger effect = lower value 1 | locus YJR066W, strain TOR1, stronger effect = lower value 0.979 | locus YJR075W, strain HOC1, stronger effect = lower value 1.02
